# Reference: PubChem BioAssay
# Where “and” joins values, the source holds several entries; their conditions need not be identical. Identical values can stand only once. Calls of active or inactive are those of the source. Rule as the data show it, unless noted: active = parasite load remaining mostly below about 12% (no sharp cut-off); inactive = mostly above about 10%.
# Columns and labels:
# [1] = P. berghei load reduction in hepatocytes – cell-based, HepG2, luciferase luminescence, HepG2 viability, primary screen (AID 624349);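 also: 100% = mean of DMSO negative control wells on the same plate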; conditions: P. berghei liver stage in HepG2, luciferase luminescence, concentration not given here; parasite load remaining: stronger effect = lower value; viability: measured here: HepG2 viability without parasites
# [2] = viability loss with induced miR-34 in A549 – imaging, A549 dox-inducible miR-34, nuclei and caspase counts, primary screen (AID 1347080;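 active = compounds whose cell count with miR-34 switched on is under 0.7 times the count with it off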); conditions: A549 miR-34 inducible, Hoechst nuclei count, 48 h
# [3] = compounds altering viability of human ES cells (AID 493140; call rule not given here;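 also: cells exposed to compounds for four days before counting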); conditions: human embryonic stem cell survival screen; stronger effect = higher value
# [4] = chitosan synthesis blockers in C. neoformans – flow cytometry, Cibacron Brilliant Red staining (AID 1347148; call rule not given here;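 also: compound exposure lasted three days at 37 degrees C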); conditions: Cryptococcus neoformans chitosan, stronger effect = lower value; at 10 µM unless noted
# [5] = stronger effect = lower value, cell number ratio, induced over uninduced
# [6] = measured here: relative caspase fold change +Dox/-Dox
# [7] = measured here: total cells with miR-34 induction, stronger effect = lower value
# [8] = measured here: total cells without miR-34 induction
Compound,parasite load remaining [1],viability [1],"fold change [2, 5]","fold change [2, 6]","cell count [2, 7]","cell count [2, 8]",fold change ([2]; stronger effect = lower value),survival [3],fold fluorescence [4]
C=C1[C@@H](O)[C@]23C[C@@H]1[C@@H](O)C[C@H]2[C@@]12C4[C@@H]3C[C@@H]1[C@@](C)(CC[C@@H]2O)CN4CC,76.8% (inactive),104%,0.894 (inactive),0.861,8910,9970,–,–,–
CCN1C[C@]2(COC)CC[C@H](O)[C@]34C1[C@](O)([C@@H](OC)[C@H]23)[C@@]1(O)C[C@H](OC)[C@H]2C[C@@H]4[C@@H]1[C@H]2OC,79.1% (inactive),102%,0.871 (inactive),0.967,9200,10600,–,–,–
CN1CCC2=C[C@H](O)[C@H]3OC(=O)c4cc5c(cc4[C@H]3[C@@H]21)OCO5,42.8% (inactive),96.9%,0.881 (inactive),1.04,6350,7210,–,–,–
CC[C@H]1C2C[C@H]3[C@@H]4N(C)c5ccccc5C45C[C@H](C2[C@H]5O)N3[C@@H]1O (some centres undefined),126% (inactive),98.7%,0.84 (inactive),1.31,8780,10400,–,–,–
CC(Cc1ccccc1)NCCC(c1ccccc1)c1ccccc1 (centres undefined) (tested in a mixture with another compound),65.1% (inactive),77.8%,–,1.52,5460,6790,0.804 (inactive),–,–
COc1cc(C(=O)OC2C[C@H]3CC[C@@H](C2)N3C)ccc1O (some centres undefined),90.6% (inactive),98.9%,–,1.48,8240,9120,0.903 (inactive),–,–
COc1ccc(C[C@@H]2NC[C@@H](O)[C@@H]2OC(C)=O)cc1,4.56% (inactive),32.9%,–,1.1,1100,1160,0.95 (inactive),0.25 (inactive),–
CC(C)[C@@H]1NC(=O)[C@H](C(C)C)OC(=O)[C@@H](C(C)C)NC(=O)[C@@H](C)OC(=O)[C@@H](C(C)C)NC(=O)[C@H](C(C)C)OC(=O)[C@@H](C(C)C)NC(=O)[C@@H](C)OC(=O)[C@H](C(C)C)NC(=O)[C@H](C(C)C)OC(=O)[C@H](C(C)C)NC(=O)[C@H](C)OC1=O,–,–,–,–,–,–,–,–,7.5 [at 45 µM] (inactive)
C=C1C/C(=C/C)C(=O)O[C@@H]2CCN3CC=C(COC(=O)[C@]1(C)O)[C@H]23,91.1% (inactive) and 73.7% (inactive),125% and 77.7%,–,1.73,9540,10800,0.88 (inactive),10.6 (inactive),–
C=C[C@]12CN(C)[C@@H]3[C@H]4COC(CC41)[C@]1(C(=O)Nc4ccccc41)[C@@H]32,100% (inactive),94.8%,0.845 (inactive),1.55,8470,10000,–,–,–
CC[C@@H](C)C(=O)O[C@H]1[C@H](O)[C@H]2[C@@H](CN3C[C@@H](C)CC[C@H]3[C@@]2(C)O)C2C[C@]34O[C@@]5(O)[C@@H](OC(=O)[C@](C)(O)CC)CC[C@@]3(C)[C@@H]5[C@@H](OC(C)=O)[C@@H](OC(C)=O)[C@H]4[C@@]21O (some centres undefined),119% (inactive),111%,0.898 (inactive),1.61,9180,10200,–,–,–
COc1cc2c(c(OC)c1OC)-c1ccc(O)c(=O)cc1[C@@H](N)CC2,106% (inactive),105%,0.884 (inactive),1.33,5720,6460,–,–,–
C[C@H]1CCC2(NC1)O[C@H]1C[C@H]3[C@@H]4CC[C@H]5C[C@@H](O[C@@H]6O[C@H](CO)[C@H](O[C@@H]7O[C@H](CO)[C@@H](O)[C@H](O[C@@H]8OC[C@@H](O)[C@H](O)[C@H]8O)[C@H]7O[C@@H]7O[C@H](CO)[C@@H](O)[C@H](O)[C@H]7O)[C@H](O)[C@H]6O)CC[C@]5(C)[C@H]4CC[C@]3(C)[C@H]1[C@@H]2C (some centres undefined),1.56% (inactive),9.75%,0.761 (inactive),0.652,430,564,–,–,–
CCN1C[C@]2(COC)CC[C@H](OC)[C@@]34C1[C@]1(OCO[C@@]15C[C@H](OC)[C@H]1C[C@@H]3[C@@H]5[C@H]1OC)[C@@H](O)[C@H]24,79.2% (inactive),96.3%,0.844 (inactive),1.35,8580,10200,–,–,–
C[C@@]1(CO)[C@H]2CC[C@@H]3C[C@H]4C[C@@]3(CC[C@@]4(O)CO)[C@]2(C)CC[C@@H]1O,–,–,–,–,–,–,–,–,13 [at 147.7 µM] (inactive)
CO[C@H](C)C(O)(C(=O)OCC1=CCN2CC[C@H](O)[C@@H]12)C(C)C (some centres undefined),69.7% (inactive),101%,0.879 (inactive),1.23,8290,9440,–,–,–
NCCC(O)C(=O)N[C@@H]1C[C@H](N)[C@@H](OC2O[C@H](CN)[C@@H](O)[C@H](O)[C@H]2N)[C@H](OC2O[C@H](CO)C(O)[C@H]2O)[C@H]1O (some centres undefined),106% (inactive),91%,0.815 (inactive),1.54,7990,9800,–,–,–
C[N+]1=Cc2cc3c(cc2CC1)OCO3,30.1% (inactive),46.5%,0.917 (inactive),1.08,9060,9880,–,–,–
COc1cc2c(cc1O)[C@@H]1Cc3ccc(OC)c(O)c3CN1CC2,152% (inactive),92.5%,0.78 (inactive),1.3,2600,3330,–,–,–
COc1ccc(C(=O)OC2C[C@H]3CC[C@H](C2)N3C)cc1OC (some centres undefined),72.9% (inactive),108%,0.888 (inactive),1.53,9600,10800,–,–,–
CCN1C[C@]2(C)CC[C@H](O)[C@]34C1[C@H](C[C@H]23)[C@@]1(O)C[C@H](OC)[C@H]2C[C@@H]4[C@@H]1C2O (some centres undefined),57.3% (inactive),100%,0.863 (inactive),1.17,9000,10400,–,–,–
C[C@H]1CC[C@@H]2[C@@H](C)[C@H]3[C@H](C[C@H]4[C@@H]5CC=C6C[C@@H](O[C@@H]7O[C@H](CO)[C@H](O)[C@H](O[C@@H]8O[C@H](CO)[C@@H](O)[C@H](O)[C@H]8O)[C@H]7O[C@@H]7O[C@@H](C)[C@H](O)[C@@H](O)[C@H]7O)CC[C@]6(C)[C@H]5CC[C@]34C)N2C1,143% (inactive),114%,0.926 (inactive),1.19,8230,8880,–,–,–
